# ASM inhibitor = inhibitors of human secretory acid sphingomyelinase | placental ASM, HMU-PC fluorogenic substrate, 60 min | AID 504937 | Potency, µM (top dose mostly 57.5 µM), for inactives: at the highest dose activity change, negative = inhibition, usual class: inhibitors | P17405 | 340,000 compounds, 0.006% hits; also: potency is read from the fitted curve at half-maximal effect
# Target sequence (P17405 47-631 limits assumed): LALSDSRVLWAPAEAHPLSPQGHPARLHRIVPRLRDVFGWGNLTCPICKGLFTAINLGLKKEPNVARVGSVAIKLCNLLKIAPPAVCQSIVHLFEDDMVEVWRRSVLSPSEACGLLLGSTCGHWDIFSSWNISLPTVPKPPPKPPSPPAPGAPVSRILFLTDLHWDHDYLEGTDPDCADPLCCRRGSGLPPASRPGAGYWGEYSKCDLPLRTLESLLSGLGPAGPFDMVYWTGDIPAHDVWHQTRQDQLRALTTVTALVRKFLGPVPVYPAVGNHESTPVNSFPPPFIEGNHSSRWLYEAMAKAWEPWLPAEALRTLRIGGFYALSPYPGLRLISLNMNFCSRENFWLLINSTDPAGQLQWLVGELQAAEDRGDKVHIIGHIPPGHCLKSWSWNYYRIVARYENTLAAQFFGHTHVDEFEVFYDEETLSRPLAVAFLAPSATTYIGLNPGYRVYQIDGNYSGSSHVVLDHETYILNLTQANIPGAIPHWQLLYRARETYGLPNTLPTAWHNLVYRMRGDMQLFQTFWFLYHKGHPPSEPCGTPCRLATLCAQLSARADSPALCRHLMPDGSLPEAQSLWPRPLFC
#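 HMU-PC0 cleavage (9 uM final) by human placental ASM, 60 min at 37 °C following 10 min compound exposure at RT; stopped at pH 10, fluorescence Ex 386/Em 447 nm.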
# IL1B secr inh = inflammasome signaling inhibition, IL-1 beta readout | THP-1 LPS/ATP IL-1B secretion, AlphaLISA, 16 h; active compounds read low | activity change, % at 57.5 µM | 360,000 compounds, 4.7% hits | AID 743279; in the data active = activity change below about -50%; inconclusive = mostly about -30% to -49%; also: % is scaled to controls: 0 for no effect and ±100 for the full control effect
#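 Secreted IL-1B measured by AlphaLISA bead assay after 16 h compound exposure of THP-1 cells; compounds (final up to 57.5 uM) added 1 h before LPS (250 ng/mL) and ATP (1.25 mM) stimulation; lower signal means less secretion.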
# TGFb inhibitor = TGF-b pathway inhibition; 410,000 compounds, 1.2% hits; HepG2 CAGA-GFP TGF-b/SMAD3 reporter, GFP fluorescence, 18 h; TGF-beta stimulated, 500 pg/mL final; AID 588855; Potency, µM (doses to about 46.1 µM), without a hit: at the top dose activity, negative = inhibition, hits mostly inhibitors; also: potency is read from the fitted curve at half-maximal effect; % is scaled to controls: 0 for no effect and ±100 for the full control effect; nearly all actives have a fitted effect of over 65% in size
#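 Smad-responsive CAGA-GFP expression was quantified in HEPG2 cells exposed to compounds and 500 pg/mL final TGF-beta for 18 h at 37 degrees C; unstimulated wells defined full inhibition.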
# TDP1 cell CPT = DT40-hTDP1 cell growth loss with CPT; 420,000 compounds, 12% hits; AID 686979; Potency, µM (titrated, usually from 46.2 µM), for the others: top-dose activity change, negative = growth inhibition, hits mostly inhibitors; chicken DT40 Tdp1-/-;hTDP1 cells + 20 nM CPT, ATP luminescence, 48 h; also: potency is read from the fitted curve at half-maximal effect; % is scaled to controls: 0 for no effect and ±100 for the full control effect; nearly all actives have a fitted effect of over 55% in size
#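 Cell growth measured by CellTiter-Glo luminescence after a minimum 48 h, 37 C compound exposure with 20 nM CPT in Tdp1-knockout DT40 cells stably expressing hTDP1, seeded 400/well; qHTS titration format.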
# HepG2 viability = HepG2 cytotoxicity, counter-screen for TGF-b inhibitors. 410,000 compounds, 0.76% hits. HepG2 CAGA-GFP viability, ATP luminescence, 18 h. Potency, µM (titrated, usually from 46.1 µM), for inactives: top-dose activity change, negative = cytotoxicity, actives largely listed as cytotoxic; also: potency is read from the fitted curve at half-maximal effect
#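 CellTiter-Glo luminescence gave cytotoxicity after 18 hours at 37 degrees C. The cells were HepG2 CAGA-GFP in 1% FBS DMEM, stimulated with 500 pg/mL TGF-beta after compound addition. %Activity was normalised to no-cell wells (complete cell-killing) and DMSO (no toxicity), and curves were fitted and classified.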
# DT40 TDP1 no CPT = qHTS for Inhibitors of human tyrosyl-DNA phosphodiesterase 1 (TDP1): qHTS in cells in absence of CPT. DT40 Tdp1-/- hTDP1 cells, no CPT, ATP luminescence, 48 h. Potency, µM (titrated, usually from 46.2 µM), for the others: top-dose activity change, negative = growth inhibition, most hits filed as inhibitors. 420,000 compounds, 15% hits; also: potency is read from the fitted curve at half-maximal effect; % is scaled to controls: 0 for no effect and ±100 for the full control effect; nearly all actives have a fitted effect of over 55% in size
#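 Luminescent ATP content (CellTiter-Glo) served as the growth readout. Knockout chicken DT40 cells expressing human TDP1 were exposed to compounds without camptothecin for a minimum 48 hr at 37 °C.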
# The depositor's hits bear a star; i = inactive; ? = inconclusive; nt = no result given. An excerpt weighted towards active compounds, which were near 19% of everything screened. Unless noted, calls follow the shape of the dose curve; as a rule, active = well fitted curve in the direction sought with a large enough effect; inconclusive = small, poorly fitted or top-dose-only effect, or another doubt; inactive = no such curve, though single readings can be large; an effect the other way counts as inactive or inconclusive.
SMILES,ASM inhibitor,IL1B secr inh,TGFb inhibitor,TDP1 cell CPT,HepG2 viability,DT40 TDP1 no CPT
CCS(=O)(=O)c1ncc(N(Cc2ccccc2)Cc2ccco2)c(C(=O)Nc2ccc(C)c(C)c2)n1,nt,nt,0%,21µM*,4%,12µM*
CCOC(=O)c1c(C)[nH]c(C(=O)OCC(O)=C(C#N)c2nc3ccccc3[nH]2)c1C,-2%,38,?,?,-45%,?
CCCS(=O)(=O)N1CC(=O)N(c2ccccc2C)C(C)(C(=O)NC2CCCC2)C1 (stereo unspecified),nt,nt,0%,4%,-18%,-12%
O=C(NC12CC3CC(CC(C3)C1)C2)N1CCN(c2nc(-c3ccccc3)cs2)CC1,-4%,?,-23%,?,3%,18µM*
Cc1cccc(N2CCN(C(=O)CCN3C(=O)C4C5C=CC(C5)C4C3=O)CC2C)c1 (stereo unspecified),1%,-7,13%,-29%,-3%,26µM*
COc1cc(C)ccc1OCc1cc(C(=O)NC(C)Cn2cncn2)no1 (stereo unspecified),5%,2,7%,-1%,-11%,-4%
CCCN(CCC)C(=O)COc1cc(=O)n(CC)c2ccccc12,-1%,20,6%,?,-17%,?
CCOC(=O)c1cc2c(=O)n3ccccc3nc2n(CC2CCCO2)c1=NC(=O)c1cccc(C)c1 (stereo unspecified),nt,nt,-5%,5.2µM*,-7%,5.8µM*
CC(C)(C)NC(=O)C(c1ccc(O)cc1)N(C(=O)CCC(=O)Nc1ccccn1)c1ccc(F)cc1 (stereo unspecified),6%,11,-11%,0%,-13%,-15%
COc1ccc(Cc2c(-c3cccc(Cl)c3)nc3ccc(Cl)cn23)c(C)c1,nt,0,-25%,26µM*,-16%,?
COC(=O)C[C@H]1c2ccccc2S(=O)(=O)N1C(C)C,0%,0,-1%,4%,2%,-1%
NS(=O)(=O)c1ccc(CCNc2ncnc3c2cnn3-c2cccc(Cl)c2)cc1,nt,nt,?,?,-40%,?
Cc1cccc(OCCCCn2c(C3CC(=O)N(c4ccccc4Cl)C3)nc3ccccc32)c1 (stereo unspecified),nt,nt,?,3.7µM*,3%,?
CCN(CC)c1nn2c(=O)c(C(=O)NCc3cccc(C)c3)cnc2s1,nt,nt,0%,?,-15%,16µM*
O=C(C1CC1)N1CCc2cc(S(=O)(=O)NCC3COc4ccccc4O3)ccc21 (stereo unspecified),-12%,-8,-12%,?,-7%,15µM*
Nc1ccn(C2CCCCO2)c(=O)n1 (stereo unspecified),1%,3,12%,0%,-3%,-6%
O=C(c1ccco1)N1CCCC(N2CCN(c3cccc(C(F)(F)F)c3)CC2)C1 (stereo unspecified),-2%,?,0%,16µM*,-28%,21µM*
Cc1ccc(NC(=O)c2sc3nc(-c4ccc(F)cc4)ccc3c2N)cc1F,nt,nt,-14%,12µM*,-1%,21µM*
O=C(OCC1OC2C(Oc3nc(=O)ccn32)C1O)c1ccccc1 (stereo unspecified),4%,0,1%,-2%,-2%,-11%
CS(=O)(=O)N(Cc1ccco1)CC(O)Cn1cc(C=O)c2ccccc21 (stereo unspecified),-2%,4,-11%,?,-12%,-17%
O=C(CNC(=O)c1ccccc1)N/N=C/c1cccs1,2%,-6,9%,31%,-1%,-3%
CCn1c(CN2CCCCC2)nc2cc(NC(=O)COc3ccc(C(C)(C)C)cc3)ccc21,nt,nt,0%,12µM*,-3%,8.2µM*
C/C(=N\NC(=O)Cc1c(F)cccc1Cl)c1cccnc1,6%,17,-16%,3%,-4%,1%
COc1ccc(-c2c(-c3ccc(OC)c(C)c3O)n[nH]c2C)cc1,?,?,14µM*,?,-65%,?
Cc1ccccc1-c1cc2nc(-c3ccc([N+](=O)[O-])cc3)cc(=O)n2[nH]1,-2%,17,1%,-22%,-4%,-15%
SMILES,ASM inhibitor,IL1B secr inh,TGFb inhibitor,TDP1 cell CPT,HepG2 viability,DT40 TDP1 no CPT
COc1ccc(N2CCN(Cc3cc(=O)oc4cc(C)c(Cl)cc34)CC2)cc1,-2%,0,4%,?,0%,-23%
Cc1ccc(C(=O)c2cc([N+](=O)[O-])ccc2N2CCCCC2)cc1C,-15%,0,?,3.3µM*,6%,5.2µM*
Cc1ccc(-c2nnc(SCC(=O)N3CCc4ccccc43)o2)cc1,nt,nt,7%,6%,1%,-3%
Cc1c(C(=O)N2CCCC2)oc2c1-c1nn(CC(=O)NCc3cccc(Br)c3)cc1CC2,nt,nt,-27%,?,-11%,?
COc1ccc(-n2ncc3c(NC4CCCC4)ncnc32)cc1,nt,nt,32%,?,-19%,?
N#Cc1c(N2CCCC2)nc(N)c2c(N)nc(N3CCCC3)cc12,i,?,?,?,-9%,18µM*
COc1ccc(C(CC(=O)N2CCCCC2)c2c(OC)cc(OC)c3c(-c4ccccc4)cc(=O)oc23)cc1 (stereo unspecified),-2%,-19,?,?,4%,?
CCOC(=O)C1=C(C)NC(C)=C(C(=O)OCC)C1c1cn(-c2ccccc2)nc1-c1ccco1,194%,-18,9%,-18%,-20%,?
Cc1ccc(NC(=O)N2CCc3cc(S(=O)(=O)N4CCC(C)CC4)ccc32)cc1F,nt,nt,nt,?,-4%,?
CCCCn1c(N)c(N(CCOC)C(=O)CSc2ccc([N+](=O)[O-])cc2)c(=O)[nH]c1=O,17%,29,2%,-12%,11%,-19%
CC(=O)Nc1cc(-c2ccoc2)cn2c(-c3ccccc3)cnc12,nt,-12,?,1µM*,-7%,0.92µM*
COc1ccccc1N(C(=O)CCl)c1cn(C(C)=O)c2ccccc12,2%,-60*,11µM*,4.6µM*,11µM*,4.6µM*
CCc1cc2c(C)ccc(C)c2nc1SCC(=O)Nc1c(C)[nH]c(=O)[nH]c1=O,-2%,-5,-2%,21µM*,-3%,?
Cc1cc(-c2nnc(SCC(=O)Nc3ccccc3Cl)n2C)no1,4%,nt,0%,0%,-30%,-6%
